In all, about 33,000 sequences were measured (“normalized occupancy”: median about 0.075, highest 2% from about 0.095 on). Shown is part of a subset that was picked to be rich in the highest values.
These sequences were tested against MaxL homodimer (Homo sapiens, UniProt P61244 1-160) (assay: universal protein-binding microarray (PBM); PBS-based mixture, 10 nM His-tagged protein dimer, 2% milk, 200 ng/uL BSA, 50 ng/uL salmon testes DNA, 0.02% TX-100; detection with Alexa 488 anti-His antibody;; high values mean tight binding). Conditions: protein: recombinant; tags: C-terminal His-tag (pET21a); chain copies: 2; dsDNA, one strand shown.
Chain of MaxL homodimer (P61244 whole entry): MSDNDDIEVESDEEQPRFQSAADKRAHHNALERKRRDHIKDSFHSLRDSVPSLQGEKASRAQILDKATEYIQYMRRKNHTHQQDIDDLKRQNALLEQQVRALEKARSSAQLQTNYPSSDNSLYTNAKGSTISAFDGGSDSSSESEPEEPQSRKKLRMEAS
Summary of the method: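 His-tagged protein dimer at 10 nM was bound to Agilent 4 x 44 K 'all 10-mer' universal arrays and detected with 10 ng/μL fluorophore-conjugated anti-His antibody on a GenePix 4400A, giving an intensity per 8-mer. Binding occupancy normalises each intensity to the top-ranked one.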

Sequence	binding signal [normalized occupancy]
CAAACGTA	0.0729
CATGCACG	0.101
AATGAACC	0.0718
AGCGTGTA	0.0952
CACAACCA	0.0825
CATCACGG	0.0829
GACATGCC	0.0968
AGGTGATC	0.0832
AAGTGTAA	0.0802
GGGGGCAC	0.0775
GTGGACCA	0.0775
ACCACGAT	0.0936
AATCACGC	0.0974
CAACGTGG	0.154
CACCATGA	0.0873
CGCCAACA	0.0741
ACAACGTG	0.149
CTTCTTTA	0.075
CAACGTAC	0.0758
TCGTGGCA	0.0869
AAACAGTG	0.0728
ACACAGTC	0.0783

Sequence	binding signal [normalized occupancy]
ATAGTCAG	0.0801
GTGTGCTA	0.0884
ACATGAGG	0.108
CCACGGGC	0.076
CCGCTAAG	0.0719
GATTTGAC	0.0751
ATAGAATC	0.0826
CAGTGATG	0.0746
CATATGCG	0.105
AACATGTT	0.0895
CCCCCACG	0.0958
AGATGCAT	0.0784
CCACGCGC	0.157
AACCCCTC	0.0767
GCATATGA	0.0934
GCATACCA	0.0835
AACAGCAC	0.0765
AACTCACT	0.0726
GAAAATCA	0.0778
CCATGTGA	0.154
TATGTGCA	0.084
AGGCACCT	0.078

Sequence	binding signal [normalized occupancy]
ATTGCGAA	0.074
TCTCACAA	0.0786
CAGGCACC	0.0774
ATAGCGTC	0.0734
ACACACGG	0.083
ACAATGCG	0.0867
ACGCGTGC	0.13
CATAGGGG	0.085
ACGAAAAG	0.0718
ACACATAT	0.0874
AACTTGCC	0.0757
CGTGCTTC	0.0896
CTCGAAAA	0.0738
AATGTGGC	0.0898
ATGCCACC	0.0841
ACCATTGC	0.0746
TCAATAGA	0.0745
AGATGCCC	0.0786
AACGTGTA	0.11
ATCCCCCC	0.0808
GCGTGGCA	0.121
TATGCATA	0.0811

Sequence	binding signal [normalized occupancy]
GGCGTGAA	0.0776
CAGCATCC	0.0746
CTATATGC	0.0831
ACACATGC	0.137
GCGACTCA	0.0767
AGAGGCGA	0.0756
AGCACGAG	0.0964
AATGAGGG	0.0862
ACATGGCC	0.0878
ACGCGTTC	0.0785
CCCATACG	0.0864
AGCATGTC	0.1
CACACGCA	0.0865
ACCATATG	0.118
ACATGGCG	0.098
TCGTGCAA	0.0766
ACCTGATG	0.0825
AATGTTAC	0.0779
CTGAATCC	0.0737
CGAATGCA	0.0799
ACACCTGA	0.0871
CAACATTA	0.0824

Sequence	binding signal [normalized occupancy]
ATGTCACC	0.08
GCAGGTAA	0.0753
ACTAAGAC	0.0733
ACGCGCGA	0.0786
TAGTTGGA	0.0742
TACATCTA	0.0787
GTTTGTGA	0.0718
GCATGGCA	0.102
CCCTTATA	0.0809
AGTCACAA	0.0805
CGTTGCCA	0.0801
AGCATTCA	0.0761
GTATGCAC	0.0856
GGACATGA	0.0803
CCCACCCC	0.0962
ATGTGAAA	0.0872
ACCTGCGT	0.0757
TACCTTAA	0.072
AGGTGTTA	0.0801
AACAGGTC	0.0733
CTGACACC	0.0794
AAATGCAT	0.079
